From PubChem BioAssay AID1467 (National Center for Advancing Translational Sciences (NCATS), 2008)
Among all 230,000 compounds or so, fewer than 10 were called active. The call rests on the fitted dose curve; in most records, active means well fitted curve in the direction sought with a large enough effect; inconclusive means small, poorly fitted or top-dose-only effect, or effect the other way, or another doubt; inactive means no such curve, though single readings can be large or run the other way. Only a sample is shown.

Each compound was assayed against Alpha-galactosidase A (Homo sapiens) (UniProt P06280) (assay: qHTS Assay for Inhibitors of Human alpha-Galactosidase at pH 4.5.). Details: purified enzyme, 4-MU-alpha-Gal fluorescence; series mostly up to 105 µM; activity change, negative = inhibition: at the top concentration.
Description: NIH Chemical Genomics Center [NCGC]
NIH Molecular Libraries Probe Production centers Network [MLPCN]
Assay Submitter (PI): Wei Zheng
Alpha-galactosidase is a homodimeric glycoprotein that hydrolyzes the terminal alpha-galactosyl moieties from glycolipids and glycoproteins. Deficiency of this enzyme results in Fabry Disease with progressive accumulation of globotriaosylceramide and other glycosphingolipids in vascular endothelial cells that causes renal failure, myocardial infarction and stroke, and premature death in patients. It has been reported that the improper folding and trafficking of alpha-galactosidase resulting from the genetic mutations may account for a significant numbers of Fabry patients. […] We optimized this alpha-galactosidase assay in 1536-well plate format for identifying the novel small molecule inhibitors with the structures other than the sugar analogs in order to develop the new pharmacological chaperones. Although this assay has the same protocol as PubChem AID 992, this is a separate project and, therefore, is published as a separate assay
NCGC Assay Protocol Summary:
This is a fluorogenic enzyme assay with 4-Methylumbelliferyl alpha-D-galactopyranoside as the substrate and human […] as the enzyme preparation. Upon the hydrolysis of this fluorogenic substrate, the resulting product, […]. 4-Methyllumbelliferone, can be excited at 365 nm and emits at 440 nm. This fluorescence which can be detected by a standard fluorescence plate reader. Data were normalized to the controls for basal activity (without enzyme) and 100% activity (with enzyme). In the AC50 values were determined from concentration-response data modeled with the standard Hill equation.
Assay buffer: 50 mM citric acid (titrated with potassium phosphate to pH 4.5), 0.005% Tween-20, pH 4.5. (pH 4.5 is an optimal condition for this enzyme assay)
1536-well assay protocol for the human alpha-galactosidase:
(1) Add 2 ul/well of enzyme (12 nM final)
(2) Add 23 nL compounds in DMSO solution. The final titration was 0.7 nM to 77 uM.
(3) Add 1 ul of substrate (400 uM final)
(4) Incubate at room temperature for 20 min.
(5) Add 2 ul stop solution (1M NaOH and 1M Glycine mixture, pH 10)
(6) Detect the assay plate in a ViewLux plate reader (PerkinElmer) with Ex=365 nm and Em=440nm.
Keywords: MLSMR, MLPCN, NIH Roadmap, qHTS, NCGC, : Alpha-galactosidase, Fabry Disease, pharmacological chaperone, chaperone therapy
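Further: 0% = full activity with enzyme and -100% = basal without enzyme.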

Sequence of Alpha-galactosidase A (Homo sapiens) (P06280 whole entry, looked up): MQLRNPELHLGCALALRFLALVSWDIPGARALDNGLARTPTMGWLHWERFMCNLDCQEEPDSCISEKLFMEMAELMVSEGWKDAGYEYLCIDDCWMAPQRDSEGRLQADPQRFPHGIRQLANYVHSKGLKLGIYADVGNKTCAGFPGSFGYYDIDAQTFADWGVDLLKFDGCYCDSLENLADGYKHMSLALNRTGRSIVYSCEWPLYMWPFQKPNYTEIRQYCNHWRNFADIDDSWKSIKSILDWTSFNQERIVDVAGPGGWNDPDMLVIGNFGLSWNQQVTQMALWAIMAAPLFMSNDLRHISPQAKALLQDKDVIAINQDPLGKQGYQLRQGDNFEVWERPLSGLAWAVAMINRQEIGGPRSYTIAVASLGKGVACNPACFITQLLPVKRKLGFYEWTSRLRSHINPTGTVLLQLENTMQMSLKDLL

Row | Structure (SMILES) | activity change, negative = inhibition
1 | Cn1c(SCC(=O)NC2CCCCC2)nnc1-c1ccc(N)cc1 | -1.25% (inactive)
2 | COC(=O)C1=C(C(=O)OC)[C@@H]2N(C)c3ccccc3[C@@]23C[C@@H](C(=O)OC)N(S(=O)(=O)c2cccs2)C3=N1 | -0.375% (inactive)
3 | CN1CCC(=NNC(=O)CN(c2cccc(Cl)c2)S(C)(=O)=O)CC1 | -0.661% (inactive)
4 | NC(=O)CC(NC(=O)Cc1cccc2ccccc12)c1ccc(NCc2cc(F)ccc2F)c([N+](=O)[O-])c1 (stereo not given) | 10.4% (inactive)
5 | N#Cc1cccc(CS(=O)(=O)c2nnnn2-c2cc(C(F)(F)F)cc(C(F)(F)F)c2)c1 | -8.23% (inactive)
6 | Cc1cc(C(=O)COC(=O)CNC(=O)c2ccc(F)cc2)c(C)n1Cc1ccco1 | 1.82% (inactive)
7 | OCCC1CN(Cc2ccc3nsnc3c2)CCN1C1CCCCC1 (stereo not given) | -12.3% (inactive)
8 | Cc1cc(C)cc(N(CC(=O)NCCSCc2ccco2)S(C)(=O)=O)c1 | 0.74% (inactive)
9 | CC1CCN(c2c(NCc3ccc(C(=O)NCc4ccccc4)cc3)c(=O)c2=O)CC1 | -4% (inactive)
10 | CNC(=O)c1ccc(NC(=O)c2cccc(C(F)(F)F)c2)cc1 | -1.3% (inactive)
11 | Nc1ccc(OCC(O)C[n+]2ccc(CCS(=O)(=O)[O-])cc2)cc1 (stereo not given) | 5.66% (inactive)
12 | Cc1cccc2c1N(CCOc1ccccc1)C(=O)C2=O | -14.8% (inactive)
13 | CN1C(=O)/C(=C\c2ccc(-c3ccccc3)o2)SC1=S | 4.38% (inactive)
14 | C/C(=N\NC(=O)c1cccc(N2CCCC2=O)c1)c1ccc(N)cc1 | 0.376% (inactive)
15 | CC(C)(C)Nc1c(-c2cccs2)nc2ccccn12 | 5.51% (inactive)
16 | Cc1csc(-c2coc3cc(O[C@@H]4O[C@H](CO)[C@@H](O)[C@@H](O)[C@H]4O)ccc3c2=O)n1 | -1.54% (inactive)
17 | c1ccc2c(c1)CSc1sccc1C2=C1CCNCC1 | 7.6% (inactive)
18 | CC(=O)CC(c1ccccc1)C1C(=O)Oc2ccccc2C1=O (stereo not given) | -1.34% (inactive)
19 | COC(=O)C1=C(C(=O)OC)[C@@H]2N(Cc3ccccc3)c3ccccc3[C@@]23C[C@@H](C(=O)OC)N(S(=O)(=O)c2ccc(C(F)(F)F)cc2)C3=N1 | -8.58% (inactive)
20 | O=C(NCCN1CCOCC1)c1ccc2c(c1)N(Cc1ccc(Cl)cc1)CCS2 | 19.9% (inactive)
21 | C/C=C(\C)C(=O)OC1C(OC(=O)C2(C)OC2C)c2cc3ccc(=O)oc3cc2OC1(C)C (stereo not given) | -3.44% (inactive)
22 | CNC(=S)N1CCC(NC(=O)C(Cc2ccc(F)cc2)NC(C)=O)CC1 (stereo not given) | 2.08% (inactive)

Row | Structure (SMILES) | activity change, negative = inhibition
23 | Cc1oc2cc([N+](=O)[O-])c(O)c([N+](=O)[O-])c2c1C(=O)c1ccc(Br)cc1 | 0.458% (inactive)
24 | CCc1ccc(NC(=O)C(=O)N/N=C(\C)CC(=O)NCCOC)cc1 | 3.4% [at 21.1 µM] (inactive)
25 | CCOc1ccc(NC(=O)c2ccc(CSc3nnnn3C)cc2)cc1 | 5.27% (inactive)
26 | COC(=O)C1=C(C(=O)OC)[C@@H]2Nc3ccccc3[C@@]23C[C@@H](C(=O)OC)N(S(=O)(=O)c2ccc([N+](=O)[O-])cc2)C3=N1 | -1.19% (inactive)
27 | COc1ccc(Nc2ncnc3ccc(OC)cc23)cc1 | -4.49% (inactive)
28 | C[N+]1(CC(O)COc2ccccc2)CCN(C(=O)c2ccc([N+](=O)[O-])cc2)CC1 (stereo not given) | -12.9% (inactive)
29 | C/C=C(\C)C(=O)O[C@H]1CC(C)=C2C(=O)C=C(C)C2[C@@H]2OC(=O)[C@@](C)(OC(=O)C=C(C)C)C21 (stereo not given in full) | 0.518% (inactive)
30 | Cc1nc(SCc2ccc(F)cc2)c([N+](=O)[O-])[nH]1 | -11% (inactive)
31 | C=CCN1C(=O)C(Cc2ccc(OCC)cc2)SC1=Nc1ccc(C(=O)O)cc1 (stereo not given) | -0.326% (inactive)
32 | Cc1ccc(C)c(-n2nnnc2SCC(=O)c2c(N)n(C)c(=O)n(C)c2=O)c1 | 7.01% (inactive)
33 | COc1ccc2c(c1)O[C@@H](c1ccc3c(c1)OCO3)[C@H](OC(=O)NCc1ccco1)C2=O | -8.2% (inactive)
34 | Cc1cn(C2OC[C@@H](O)[C@@H]2CO)c(=O)[nH]c1=O (stereo not given in full) | -5.03% (inactive)
35 | Brc1ccc(C2=NCCC(c3ccccc3)O2)cc1 (stereo not given) | -0.0967% (inactive)
36 | C[C@@H]1C(c2ccc(F)cc2)=NN(c2ccc(Br)cc2)[C@H]1C(=O)N1CCOC1=O | 1.05% (inactive)
37 | Cc1csc(SCC(=O)Nc2sccc2C#N)n1 | 1.25% (inactive)
38 | COC(=O)c1ccc(S(=O)(=O)N(CCO)Cc2ccccc2)n1C | 1.9% (inactive)
39 | Nc1nc(C23CC4CC(CC(C4)C2)C3)cs1 | -0.438% (inactive)
40 | CN(CCc1cn[nH]c1)C(=O)CC1C(=O)NCCN1Cc1cccc(Oc2ccccc2)c1 (stereo not given) | 7.92% (inactive)
41 | Cc1cc(C)nc(SC2CCCCC2NS(=O)(=O)c2ccc(Cl)cc2)n1 (stereo not given) | -10.7% (inactive)
42 | Cc1ccc(S(=O)(=O)N2CCC(C(=O)OCC(=O)N3CC(=O)Nc4ccccc43)CC2)cc1 | -0.506% (inactive)
43 | Cc1ccc(C2CC(c3cccc(NS(C)(=O)=O)c3)=NN2S(C)(=O)=O)cc1 (stereo not given) | 10.3% (inactive)
44 | CCOC(=O)C1=C(C)c2ccccc2OC1(C)C(=O)OCC (stereo not given) | -6.68% (inactive)

Row | Structure (SMILES) | activity change, negative = inhibition
45 | Cc1cccc(NC(=S)NCc2ccc3[nH]c4c(c3c2)CCCC4)c1 | -1.22% (inactive)
46 | COc1ccc(-c2c(C)cc3oc(=O)cc(-c4ccccc4)c3c2C)cc1OC | -21.7% (inactive)
47 | OC[C@H]1O[C@@H](n2cnc3c(NC4CCCC4)ncnc32)[C@H](O)[C@H]1O | 0.0639% (inactive)
48 | COC1(C2=NCCN2)COc2ccccc2O1 (stereo not given) | -0.194% (inactive)
49 | COC(C)C(C(=O)OCC1=CCN2CC[C@H](O)[C@@H]12)C(C)C (stereo not given in full) | -7.37% (inactive)
50 | COc1ccc(-c2nc3c(c4c2C[C@H](c2ccccc2)OC4)CN(C(=O)c2ccco2)CC3)c(C)c1 | 9.81% (inactive)
51 | CCn1c(SCC(=O)Nc2ccc(C)cc2)nc2nc3c(cc2c1=O)CCCC3 | 0.427% (inactive)
52 | Cc1cc(N)n(-c2ccc(S(=O)(=O)N3CCCC3)cc2[N+](=O)[O-])n1 | 8.19% (inactive)
53 | Cc1cc(Cl)ccc1OCc1nc(-c2ccncc2)no1 | -7.26% (inactive)
54 | CC(C)(C)NS(=O)(=O)CC12CCC(CC1=O)C2(C)C (stereo not given) | -2.78% (inactive)
55 | CCn1c(SCc2ccccc2)nc2c(c1=O)SCC2 | -18.3% (inactive)
56 | COc1ccc(-c2nc3c(c4c2C[C@H](c2ccccc2)OC4)CN(C(=O)C2CC2)CC3)c(C)c1 | -7.05% (inactive)
57 | C=CCN1c2ccccc2[C@]23C[C@@H](C(=O)OC)N(S(=O)(=O)c4ccc([N+](=O)[O-])cc4)C2=NC(C(=O)OC)=C(C(=O)OC)[C@H]13 | -4.09% (inactive)
58 | O=C(CSc1cccc[n+]1[O-])c1ccc(Cl)cc1 | 3.17% (inactive)
59 | O=C(NCc1cccnc1)c1cnc2ccccc2n1 | 1.77% (inactive)
60 | CCCCS(=O)(=O)N1C2=NC(C(=O)OC)=C(C(=O)OC)[C@@H]3N(Cc4ccccc4)c4ccccc4[C@]23C[C@H]1C(=O)OC | 7.1% (inactive)
61 | Nn1c(SCC(=O)Nc2nccs2)nncc1=O | -6.09% (inactive)
62 | O=c1[nH]c(SCc2cccc(F)c2)nc2ccccc12 | 0.781% (inactive)
63 | COc1ccc(/C=N/OCC(=O)N(Cc2ccccc2)c2ccccc2C(=O)O)cc1 | -13.4% (inactive)
64 | O=C(COc1cccc(F)c1)Oc1ccc(C(=O)c2ccccc2)cc1 | 1.38% (inactive)
65 | COc1ccc(-c2nc3c(c4c2C[C@H](c2ccccc2)OC4)CN(S(=O)(=O)c2c(C)noc2C)CC3)c(C)c1 | 11.4% (inactive)
